# From PubChem BioAssay (EPA / NIEHS)
# Results filed as inconclusive are left out. A structure can be active in one record and inactive in another. Active and inactive are the calls of the source. The calls were made as follows, unless noted: active = hit-call score of the fitted dose curve at least 0.9, where 1 is the maximum; inconclusive = response in the unintended direction; inactive = score below 0.9.
# Experiments:
# [1] = ATG_GRE_CIS: Attagene CIS-FACTORIAL HepG2 Assay for human Glucocorticoid Response Elements (GRE) (AID 2282947; active = hit-call score of the fitted dose curve at least 0.9, where 1 is the maximum; inactive = score below 0.9); conditions: HepG2 GRE cis-reporter, Attagene multiplex mRNA; actives raise or lower the signal
# Method in brief: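 Read-out: fluorescent reporter-transcript fragments separated by capillary electrophoresis after RT-PCR. Transiently transfected HepG2 cells carrying cis-element-driven reporter units were dosed for 24 h; gain or loss of signal fitted against DMSO control.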
# [2] = ATG_RORE_CIS: Attagene CIS-FACTORIAL HepG2 Assay for human RAR-related Orphan Receptor Element (RORE) (AID 2282959; active = hit-call score of the fitted dose curve at least 0.9, where 1 is the maximum; inactive = score below 0.9); conditions: HepG2 Attagene cis-factorial RORE reporter, mRNA; actives raise or lower the signal
# Method in brief: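 HepG2 cells transiently transfected with multiple cis-element reporter transcription units, exposed to chemical for 24 h. Reporter mRNA quantified by RT-PCR, 6-FAM primer-extension labeling, HpaI digestion and capillary electrophoresis; bidirectional fit versus DMSO baseline.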
# [3] = molecular target: Hepatocyte nuclear factor 4-alpha (Homo sapiens) (UniProt P41235); assay: ATG_HNF4a_TRANS: Attagene TRANS-FACTORIAL HepG2 Assay for human Hepatocyte Nuclear Factor 4 alpha (HNF4a) (AID 2282982); conditions: HepG2 HNF4a transactivation reporter, mRNA readout
# Chain of Hepatocyte nuclear factor 4-alpha (Homo sapiens) (P41235 whole entry, looked up): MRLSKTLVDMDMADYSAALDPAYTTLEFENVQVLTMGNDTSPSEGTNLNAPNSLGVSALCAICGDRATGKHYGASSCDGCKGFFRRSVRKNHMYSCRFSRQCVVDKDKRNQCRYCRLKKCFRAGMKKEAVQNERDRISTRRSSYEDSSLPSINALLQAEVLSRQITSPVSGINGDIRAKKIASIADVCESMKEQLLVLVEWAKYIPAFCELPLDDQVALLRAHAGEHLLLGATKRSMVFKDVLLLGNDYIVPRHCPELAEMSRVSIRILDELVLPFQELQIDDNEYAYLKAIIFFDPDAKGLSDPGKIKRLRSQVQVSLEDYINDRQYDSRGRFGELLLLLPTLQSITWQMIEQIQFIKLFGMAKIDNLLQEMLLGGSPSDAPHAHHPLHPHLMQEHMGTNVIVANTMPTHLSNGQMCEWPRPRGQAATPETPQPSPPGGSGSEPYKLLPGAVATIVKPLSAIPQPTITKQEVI
# Method in brief: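 Transient MRTU transfection of HepG2, 24 h dosing. Readout: reporter mRNA via RT-PCR + capillary electrophoresis, fluorescence; activity fit upward relative to DMSO control.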
# [4] = molecular target: human Peroxisome Proliferator-activated Receptor alpha (PPARa), PPARA (gene 5465) (UniProt Q07869); assay: ATG_PPARa_TRANS: Attagene TRANS-FACTORIAL HepG2 Assay for human Peroxisome Proliferator-activated Receptor alpha (PPARa) (AID 2283001);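 as to AC50: potency for gain of reporter signal over DMSO so agonist or activator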
# Chain of human Peroxisome Proliferator-activated Receptor alpha (PPARa), PPARA (gene 5465) (Q07869 whole entry, looked up, the tested form may be a part): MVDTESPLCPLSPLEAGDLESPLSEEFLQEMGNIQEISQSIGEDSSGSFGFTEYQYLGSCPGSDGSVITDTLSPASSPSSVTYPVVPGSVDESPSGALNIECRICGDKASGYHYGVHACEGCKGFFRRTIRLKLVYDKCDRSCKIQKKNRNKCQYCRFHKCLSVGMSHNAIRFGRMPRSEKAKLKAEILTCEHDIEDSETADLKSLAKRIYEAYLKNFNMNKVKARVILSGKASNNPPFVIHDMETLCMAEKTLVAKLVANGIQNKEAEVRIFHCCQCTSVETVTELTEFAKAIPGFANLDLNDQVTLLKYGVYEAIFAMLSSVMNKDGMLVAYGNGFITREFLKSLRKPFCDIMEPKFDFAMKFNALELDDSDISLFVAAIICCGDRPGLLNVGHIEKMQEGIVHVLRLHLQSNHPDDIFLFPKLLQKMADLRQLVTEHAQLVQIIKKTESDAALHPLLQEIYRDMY
# Method in brief: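 Transient HepG2 transfection, GAL4-UAS reporters, NR-Gal4 chimeras; 24 h compound exposure. Readout: reporter transcripts by RT-PCR, 6-FAM primer extension, HpaI digest, capillary electrophoresis. Positive direction vs DMSO baseline.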
# [5] = TOX21_p53_BLA_p2_viability: Viability Assessment in the Tox21 HCT-116 p53 Agonism Beta-lactamase Assay, Phase 2 (AID 2283591);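 also: compound exposure lasted 16 h at 37 °C; actives lower the ATP signal meaning cytotoxicity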
# Method in brief: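 HCT116 p53-bla cells, 4000/well, dosed after 5 h plating (217-fold dilution of DMSO stocks) and incubated 16 h at 37C. Viability taken as cellular ATP by CellTiter-Glo luminescence after 30 min RT; signal loss marks cytotoxicity.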
# [6] = molecular target: Cellular tumor antigen p53 (Homo sapiens) (UniProt P04637); assay: TOX21_p53_BLA_p3_ratio: Tox21 HCT-116 p53 Agonism Beta-lactamase Assay, Ratio, Phase 3 (AID 2283596)
# Chain of Cellular tumor antigen p53 (Homo sapiens) (P04637 whole entry, looked up): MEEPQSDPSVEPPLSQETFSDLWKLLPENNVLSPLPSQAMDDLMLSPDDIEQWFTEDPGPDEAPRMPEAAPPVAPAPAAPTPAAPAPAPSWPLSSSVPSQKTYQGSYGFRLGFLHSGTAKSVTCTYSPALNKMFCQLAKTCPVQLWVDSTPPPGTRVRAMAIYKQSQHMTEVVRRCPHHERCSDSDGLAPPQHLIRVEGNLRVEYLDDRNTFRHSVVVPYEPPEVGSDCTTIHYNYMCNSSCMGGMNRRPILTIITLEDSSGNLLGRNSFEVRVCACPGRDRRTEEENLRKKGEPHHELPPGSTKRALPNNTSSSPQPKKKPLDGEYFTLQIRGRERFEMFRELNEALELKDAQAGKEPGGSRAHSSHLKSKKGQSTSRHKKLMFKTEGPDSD
# Method in brief: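 Cells were seeded at 4000/well, rested 5 h at 37C, then dosed with DMSO compound solutions (217-fold dilution) for 16 h. CCF4-AM substrate was loaded for 2 h at room temperature, and the 460/530 nm emission ratio was fitted for gain of signal versus DMSO.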
# [7] = molecular target: Cellular tumor antigen p53 (Homo sapiens) (UniProt P04637); assay: TOX21_p53_BLA_p5_ratio: Tox21 HCT-116 p53 Agonism Beta-lactamase Assay, Ratio, Phase 5 (AID 2283599)
# Method in brief: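 HCT-116 p53-bla cells (4000/well) plated 5 h, dosed with compound (217-fold DMSO dilution) for 16 h at 37 C; CCF4-AM substrate 2 h at room temperature. Activity is the 460/530 nm emission ratio (405 nm excitation), fitted in gain-of-signal direction versus DMSO.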
# [8] = TOX21_p53_BLA_p5_viability: Viability Assessment in the Tox21 HCT-116 p53 Agonism Beta-lactamase Assay, Phase 5 (AID 2283600)
# Method in brief: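 Viability is taken from cellular ATP content, measured by luciferase luminescence in the same wells after the beta-lactamase ratio read. Cells are seeded at 4000 per well and exposed to DMSO-dissolved compounds, diluted 217-fold, for 16 h.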
# [9] = molecular target: Cellular tumor antigen p53 (Homo sapiens) (UniProt P04637); assay: TOX21_p53_BLA_p4_ratio: Tox21 HCT-116 p53 Agonism Beta-lactamase Assay, Ratio, Phase 4 (AID 2283601)
# Method in brief: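 HCT-116 p53 beta-lactamase reporter cells (4000/well) preincubated 5 h, then compound (217-fold dilution of DMSO stock) for 16 h at 37C. CCF4-AM substrate added 2 h at room temperature; 460/530 nm emission ratio fitted upward versus DMSO.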
# [10] = molecular target: Retinoic acid receptor alpha (Homo sapiens) (UniProt P10276); assay: ATG_DR5_RAR_CIS: Attagene CIS-FACTORIAL HepG2 Assay for human Retinoic Acid Receptor Alpha (RARE), DR5 submotif (AID 2282934; active = hit-call score of the fitted dose curve at least 0.9, where 1 is the maximum; inactive = score below 0.9); conditions: HepG2 Attagene cis-factorial RARE DR5 reporter, mRNA; actives raise or lower the signal
# Chain of Retinoic acid receptor alpha (Homo sapiens) (P10276 whole entry, looked up): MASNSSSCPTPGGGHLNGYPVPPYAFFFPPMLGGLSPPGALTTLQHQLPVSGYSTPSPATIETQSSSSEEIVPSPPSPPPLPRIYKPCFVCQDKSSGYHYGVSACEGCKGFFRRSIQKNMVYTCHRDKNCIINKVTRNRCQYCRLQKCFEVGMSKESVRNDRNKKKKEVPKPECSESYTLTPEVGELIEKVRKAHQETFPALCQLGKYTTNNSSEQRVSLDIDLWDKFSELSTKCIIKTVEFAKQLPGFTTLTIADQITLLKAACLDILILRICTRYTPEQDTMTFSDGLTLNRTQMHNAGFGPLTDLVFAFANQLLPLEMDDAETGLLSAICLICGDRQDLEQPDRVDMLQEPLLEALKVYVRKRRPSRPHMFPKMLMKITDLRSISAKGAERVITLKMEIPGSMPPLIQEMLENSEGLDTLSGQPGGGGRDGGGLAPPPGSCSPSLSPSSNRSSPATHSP
# Method in brief: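 HepG2 cells transiently transfected with multiplexed reporter units; DR5 cis-element drives reporter through endogenous transcription factors. After 24 h dosing, reporter mRNA quantified by RT-PCR, fluorescent labeling, HpaI digestion and capillary electrophoresis; bidirectional fitting versus DMSO.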
# [11] = molecular target: Hepatocyte nuclear factor 3-beta (Homo sapiens) (UniProt Q9Y261); assay: ATG_FoxA2_CIS: Attagene CIS-FACTORIAL HepG2 Assay for human Forkhead box A2 (FOXA2) (AID 2282942; active = hit-call score of the fitted dose curve at least 0.9, where 1 is the maximum; inactive = score below 0.9); conditions: HepG2 cis-reporter transcription factor activity, 24 h; actives raise or lower the signal
# Chain of Hepatocyte nuclear factor 3-beta (Homo sapiens) (Q9Y261 whole entry, looked up): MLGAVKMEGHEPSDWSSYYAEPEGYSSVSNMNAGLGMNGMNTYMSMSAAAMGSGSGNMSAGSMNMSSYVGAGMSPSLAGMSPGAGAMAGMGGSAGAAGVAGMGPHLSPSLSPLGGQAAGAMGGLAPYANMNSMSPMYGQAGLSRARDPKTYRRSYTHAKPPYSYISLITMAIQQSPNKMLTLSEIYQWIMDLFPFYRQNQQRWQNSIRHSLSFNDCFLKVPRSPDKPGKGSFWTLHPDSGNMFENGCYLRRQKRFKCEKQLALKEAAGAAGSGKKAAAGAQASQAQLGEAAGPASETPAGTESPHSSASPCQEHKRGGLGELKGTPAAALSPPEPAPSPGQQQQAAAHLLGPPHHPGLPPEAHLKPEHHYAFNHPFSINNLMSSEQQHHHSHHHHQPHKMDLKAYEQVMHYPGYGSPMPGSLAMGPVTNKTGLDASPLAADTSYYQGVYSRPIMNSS
# Method in brief: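 HepG2 cells transiently transfected with multiple cis-regulated reporter transcription units, dosed for 24 h. Reporter mRNA measured by RT-PCR, 6-FAM labelling, HpaI digestion and capillary electrophoresis; bidirectional fitting against DMSO baseline.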
# [12] = ATG_GLI_CIS: Attagene CIS-FACTORIAL HepG2 Assay for human Zinc Finger Protein GLI1 (AID 2282945; active = hit-call score of the fitted dose curve at least 0.9, where 1 is the maximum; inactive = score below 0.9); conditions: HepG2, Attagene cis-factorial reporter mRNA, GLI element; actives raise or lower the signal
# Method in brief: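 Transiently transfected HepG2 cells report endogenous transcription factor activity via cis-element-driven reporter units. After 24 h compound exposure, reporter mRNA was measured by RT-PCR with capillary electrophoresis; bidirectional fitting against DMSO baseline.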
# [13] = ATG_PBREM_CIS: Attagene CIS-FACTORIAL HepG2 Assay for human Phenobarbital-responsive Enhancer Module (PBREM) (AID 2282955; active = hit-call score of the fitted dose curve at least 0.9, where 1 is the maximum; inactive = score below 0.9); conditions: HepG2 PBREM cis-reporter, Attagene multiplexed transcription; actives raise or lower the signal
# Method in brief: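 HepG2 cells transiently transfected with multiple cis-regulated reporter transcription units; endogenous factor activity at the PBREM element measured as reporter mRNA 24 h after dosing, via RT-PCR and capillary electrophoresis of fluorescent fragments; bidirectional fitting versus DMSO.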
# [14] = ATG_NF_kB_CIS: Attagene CIS-FACTORIAL HepG2 Assay for human Nuclear Factor Kappa B (NF-kB) (AID 2282991; active = hit-call score of the fitted dose curve at least 0.9, where 1 is the maximum; inactive = score below 0.9); conditions: HepG2 Attagene cis-factorial NF-kB reporter mRNA; actives raise or lower the signal
# Method in brief: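 HepG2 cells transiently transfected with multiplexed cis-element reporter units measuring endogenous transcription factor activity; reporter mRNA read 24 h after dosing by RT-PCR, fluorescent labelling, HpaI digestion and capillary electrophoresis. Bidirectional fit against DMSO baseline.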
# [15] = molecular target: human Retinoid X Receptor beta (RXRb), RXRB (gene 6257) (UniProt P28702); assay: ATG_RXRb_TRANS: Attagene TRANS-FACTORIAL HepG2 Assay for human Retinoid X Receptor beta (RXRb) (AID 2283013)
# Chain of human Retinoid X Receptor beta (RXRb), RXRB (gene 6257) (P28702 whole entry, looked up, the tested form may be a part): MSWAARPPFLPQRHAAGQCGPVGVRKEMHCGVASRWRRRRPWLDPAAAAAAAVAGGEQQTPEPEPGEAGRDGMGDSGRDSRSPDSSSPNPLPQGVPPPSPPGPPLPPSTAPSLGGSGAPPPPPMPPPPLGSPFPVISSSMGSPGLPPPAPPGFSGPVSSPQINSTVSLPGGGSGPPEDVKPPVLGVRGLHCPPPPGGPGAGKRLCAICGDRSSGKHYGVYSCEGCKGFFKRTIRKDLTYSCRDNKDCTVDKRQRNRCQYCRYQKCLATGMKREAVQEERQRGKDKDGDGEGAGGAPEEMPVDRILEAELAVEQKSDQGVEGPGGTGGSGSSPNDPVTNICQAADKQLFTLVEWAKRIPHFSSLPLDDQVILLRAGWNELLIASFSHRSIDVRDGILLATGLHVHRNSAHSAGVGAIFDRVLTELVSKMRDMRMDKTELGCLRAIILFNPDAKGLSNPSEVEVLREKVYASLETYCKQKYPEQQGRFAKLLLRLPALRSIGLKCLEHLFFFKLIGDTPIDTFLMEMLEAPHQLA
# Method in brief: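 Read-out: reporter mRNA induction via RT-PCR plus capillary electrophoresis fluorescence, analysed as signal increase relative to DMSO. Cells were human HepG2, transiently transfected with GAL4-UAS reporter constructs and chimeric receptor-Gal4 fusions, dosed for 24 h.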
# [16] = ATG_M_32_CIS: Attagene CIS-FACTORIAL HepG2 Assay for M32 Transcription Factor (Internal Marker) (AID 2282949; active = hit-call score of the fitted dose curve at least 0.9, where 1 is the maximum; inactive = score below 0.9;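 also: background control marker of the multiplexed CIS panel rather than a real target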); conditions: HepG2 Attagene cis-factorial M32 reporter, mRNA; actives raise or lower the signal
# Method in brief: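 Transient MRTU transfection of HepG2; 24 h compound treatment; TriZol RNA, oligo(dT) RT, reporter PCR, 6-FAM primer extension, HpaI cut, CE. Gain/loss of signal vs DMSO.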
# [17] = ATG_M_32_TRANS: Attagene TRANS-FACTORIAL HepG2 Assay for M32 Transcription Factor (Internal Marker) (AID 2282984); conditions: HepG2 Attagene TRANS M32 internal marker reporter;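 also: transcript level of a background control reporter unit measured by RT-PCR and capillary electrophoresis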
# Method in brief: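 Read-out: fluorescent reporter cDNA fragments resolved by capillary electrophoresis after RT-PCR of total RNA. Transfected HepG2 cells were exposed to chemical for 24 h. Activity scored in the positive direction relative to DMSO.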
# [18] = molecular target: Nuclear respiratory factor 1 (Homo sapiens) (UniProt Q16656); assay: ATG_NRF1_CIS: Attagene CIS-FACTORIAL HepG2 Assay for human Nuclear Respiratory Factor 1 (NRF1) Orphan Gene (AID 2282987; active = hit-call score of the fitted dose curve at least 0.9, where 1 is the maximum; inactive = score below 0.9); conditions: HepG2 NRF1 cis-element reporter, Attagene multiplex; actives raise or lower the signal
# Chain of Nuclear respiratory factor 1 (Homo sapiens) (Q16656 whole entry, looked up): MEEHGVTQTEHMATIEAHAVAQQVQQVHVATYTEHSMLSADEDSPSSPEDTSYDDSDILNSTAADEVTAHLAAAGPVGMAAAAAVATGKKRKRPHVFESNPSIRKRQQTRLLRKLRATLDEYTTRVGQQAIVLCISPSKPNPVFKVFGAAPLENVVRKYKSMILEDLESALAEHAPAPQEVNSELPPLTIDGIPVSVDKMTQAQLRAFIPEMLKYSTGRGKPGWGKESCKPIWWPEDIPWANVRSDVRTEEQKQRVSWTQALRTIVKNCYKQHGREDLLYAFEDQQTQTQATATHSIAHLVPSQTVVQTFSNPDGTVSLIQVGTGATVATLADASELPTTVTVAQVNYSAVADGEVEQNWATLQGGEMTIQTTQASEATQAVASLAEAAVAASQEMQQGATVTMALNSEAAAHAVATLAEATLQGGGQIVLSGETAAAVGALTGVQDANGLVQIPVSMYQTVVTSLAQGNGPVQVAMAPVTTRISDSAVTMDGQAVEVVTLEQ
# Method in brief: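 HepG2 cells transiently transfected with multiple reporter transcription units under cis-regulatory promoter control, so endogenous transcription-factor activity is read. After 24 h compound exposure, reporter mRNA quantified by RT-PCR, fluorescent labelling, HpaI digestion and capillary electrophoresis; bidirectional fitting versus DMSO.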
# [19] = ATG_MRE_CIS: Attagene CIS-FACTORIAL HepG2 Assay for human Metal Responsive Element (MRE) (AID 2282954; active = hit-call score of the fitted dose curve at least 0.9, where 1 is the maximum; inactive = score below 0.9); conditions: HepG2 MRE cis-reporter transcription, Attagene multiplex; actives raise or lower the signal
# Method in brief: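 RT-PCR/capillary electrophoresis readout of reporter mRNA, 24 h post-dosing, in HepG2 cells transfected with multiplexed cis-regulated reporter constructs. Gain or loss of signal fitted bidirectionally against DMSO baseline.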
# [20] = molecular target: Retinoic acid receptor RXR-alpha (Homo sapiens) (UniProt P19793); assay: ATG_RXRa_TRANS: Attagene TRANS-FACTORIAL HepG2 Assay for human Retinoid X Receptor alpha (RXRa) (AID 2283012)
# Chain of Retinoic acid receptor RXR-alpha (Homo sapiens) (P19793 whole entry, looked up, the tested form may be a part): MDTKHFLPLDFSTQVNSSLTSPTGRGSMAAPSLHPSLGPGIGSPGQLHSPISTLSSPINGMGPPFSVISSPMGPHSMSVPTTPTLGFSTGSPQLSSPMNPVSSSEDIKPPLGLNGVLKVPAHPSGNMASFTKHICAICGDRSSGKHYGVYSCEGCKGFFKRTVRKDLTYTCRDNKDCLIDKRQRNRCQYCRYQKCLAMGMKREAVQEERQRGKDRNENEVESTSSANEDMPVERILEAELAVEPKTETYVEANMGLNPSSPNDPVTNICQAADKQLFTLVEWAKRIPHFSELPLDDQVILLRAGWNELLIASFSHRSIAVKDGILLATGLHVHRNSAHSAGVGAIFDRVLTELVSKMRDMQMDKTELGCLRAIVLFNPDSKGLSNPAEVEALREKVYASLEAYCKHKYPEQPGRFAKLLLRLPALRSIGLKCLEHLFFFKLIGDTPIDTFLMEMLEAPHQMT
# Method in brief: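 Read-out: fluorescent reporter-transcript fragments quantified by capillary electrophoresis after RT-PCR. Transiently transfected HepG2 cells carrying GAL4-UAS reporters and NR-GAL4 chimeras were exposed to chemical for 24 h; activity scored as increase over DMSO.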
smiles,measurement,setting,value
CC1(C)S[C@@H]2[C@H](NC(=O)[C@H](N)c3ccccc3)C(=O)N2[C@H]1C(=O)O,outcome,[1],inactive
same,outcome,[2],inactive
same,outcome,[3],inactive
same,outcome,[4],inactive
same,outcome,[5],inactive
same,outcome,[6],inactive
same,outcome,[7],inactive
same,outcome,[8],inactive
same,outcome,[9],inactive
NC(=O)c1ccc(N)cc1,outcome,[10],inactive
same,outcome,[11],inactive
same,outcome,[12],inactive
same,outcome,[1],inactive
same,outcome,[13],inactive
same,outcome,[3],inactive
same,outcome,[14],inactive
same,outcome,[15],inactive
same,outcome,[5],inactive
same,outcome,[8],inactive
same,outcome,[9],inactive
NC(=O)c1ccc([N+](=O)[O-])cc1Cl,outcome,[10],inactive
same,outcome,[11],inactive
same,outcome,[1],inactive
same,outcome,[16],inactive
same,outcome,[13],inactive
same,outcome,[2],inactive
same,outcome,[3],inactive
same,outcome,[17],inactive
same,outcome,[18],inactive
same,outcome,[14],inactive
same,outcome,[15],inactive
same,outcome,[5],inactive
same,outcome,[6],inactive
same,outcome,[7],inactive
same,outcome,[8],inactive
same,outcome,[9],inactive
O=[N+]([O-])c1ccc(ON=Cc2cc(Br)c(O)c(Br)c2)c([N+](=O)[O-])c1,outcome,[5],inactive
same,AC50,[6],8.26 µM (active)
same,AC50,[7],13.8 µM (active)
same,outcome,[8],inactive
same,AC50,[9],75.9 µM (active)
CCCCCC[C@@H](O)C/C=C\CCCCCCCC(=O)O,AC50,[1],186 µM (active)
same,outcome,[16],inactive
same,AC50,[19],139 µM (active)
same,outcome,[13],inactive
same,AC50,[2],100 µM (active)
same,outcome,[3],inactive
same,outcome,[17],inactive
same,AC50,[18],139 µM (active)
same,outcome,[14],inactive
same,AC50,[4],8.72 µM (active)
same,outcome,[20],inactive
same,AC50,[15],30.9 µM (active)
same,outcome,[5],inactive
same,AC50,[6],36.6 µM (active)
same,outcome,[6],inactive
same,AC50,[7],37.4 µM (active)
same,outcome,[7],inactive
same,outcome,[8],inactive
same,AC50,[9],73.6 µM (active)
same,outcome,[9],inactive
